From the supplement of paper PMC6555819

What was measured:
Assay in all cases: PBM binding z-score (relative to random genomic background probes); higher = stronger binding; sequences stand for … in GC…GCGATTGACAGCGTAGAATGAAGG
[1] = test system: RARb homodimer (NR concentration 270 nM)
Procedure, shortened: (§1)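 Ligand-free nuclear receptor dimers were applied to custom Agilent 4×180K protein-binding microarrays whose double-stranded probes carried direct-repeat seeds, single-nucleotide variants, half-site ablations and random human genomic background sequences in 34-nt variable regions. Incubation lasted 1 h. Binding z-scores were computed against the random background probes from regression-normalized fluorescence.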

[2] = test system: RARg homodimer (NR concentration 270 nM)
Procedure, shortened: as §1

[3] = test system: RXRa DBDmut IVT, anti-RXR (DBD mutation: RXRa K156A/R161A, NR concentration 90 nM)
Procedure, shortened: as §1

[4] = test system: RXRa homodimer (NR concentration 180 nM)
Procedure, shortened: as §1

[5] = test system: THRa homodimer (NR concentration 90 nM)
Procedure, shortened: as §1

[6] = test system: VDR homodimer (NR concentration 270 nM)
Procedure, shortened: as §1

[7] = test system: THRa:RXRa (NR concentration 90 nM, RXRa partner concentration 90 nM)
Procedure, shortened: as §1

[8] = test system: VDR:RXRa (NR concentration 270 nM, RXRa partner concentration 90 nM)
Procedure, shortened: as §1

Row | Sequence | PBM binding z-score [1] | PBM binding z-score [2] | PBM binding z-score [3] | PBM binding z-score [4] | PBM binding z-score [5] | PBM binding z-score [6] | PBM binding z-score [7] | PBM binding z-score [8]
1 | AGTCAAAGTTCAGGACGAGGTCACGTAAAGCACG | 5.39 | 7.28 | 3.45 | 6.81 | 4.95 | 5.43 | – | –
2 | TCGAGTAGGTTACGTGGGCATTCAGGGATGAAGA | 0.175 | 0.607 | 0.0477 | 0.631 | -0.426 | -0.34 | 0.726 | –
3 | CGTCCAAGGTCAATGCGAGGTCAGTGAAAGCATT | 5.27 | 6.95 | 3.59 | 6.15 | 4.23 | 4.73 | – | –
4 | GCTAGTGGGTCAGTAAAAGGTCACACACCGGTCG | 5.72 | 6.65 | 0.518 | 6.21 | 1.66 | 2.18 | 4.09 | –
5 | AGTCAAAGGTCACTAGGTAACGTAAGATTCAGCT | 5.03 | 8.53 | 2.94 | – | 0.996 | 2.14 | 3.99 | 5.23
6 | TTACCGAGGTGAAAGGTCGTTGATGCACGCCTTG | 2.67 | 1.87 | 0.775 | 6.76 | 0.983 | 1.47 | 3.7 | –
7 | CCTACTGGGCCAATAAGGTCATTGATGCCGATAA | 3.48 | 2.87 | 1.09 | 2.78 | 3.44 | 2.76 | 4 | –
8 | CCTTACGGGTCTAGGTTATAGCACGGGTGGTACG | 0.113 | 0.0918 | -1.08 | – | 0.173 | -0.202 | 0.109 | –
9 | TCTCGGAGGTCACGAAGGTCAGAGCTTTCCAGAG | 5.66 | 8.12 | 3.05 | – | 2.29 | 5.14 | 4.64 | –
10 | AACGAAAGGTCGACGAGGTGAGTATACACCGTTT | 3 | 3.73 | 1.64 | 4.41 | 0.519 | 0.772 | 3.85 | –
11 | CAAACTAGGTCACAGGGGTCAAAGTCCGTGCGTA | 5.94 | 7.58 | 3.6 | 8.57 | 3 | 7.07 | – | –
12 | TCTAGTTGGTGACGGAGGTCACACACGACGGGTA | 3.88 | 3.21 | 0.917 | 4.29 | 2.23 | 1.83 | 3.41 | –
13 | TGGCCTAGGTCATGGGCCAGTATACCACGCGAAC | 2.96 | 5.07 | -0.28 | 3.6 | 0.639 | -0.0403 | 2.83 | –
14 | ATACCAAGGTCATCGTGAGGTCGTTGATACTAAC | 4.72 | 6.27 | 3.76 | 6.49 | 3.91 | 5.41 | – | –
15 | CGTCCAAGGTCAAAGGTCACTGAAGAGATGACGG | 5.74 | 8.6 | 4.13 | 10.1 | 3.25 | 4.21 | 4.9 | –
